Data from PubChem BioAssay (NCATS).
Records with an inconclusive call do not appear. Activity calls are given as the source filed them. Calls come from the whole dose curve; as a rule, active = well fitted inhibition curve with a large enough effect; inconclusive = small, poorly fitted or top-dose-only effect; inactive = flat fitted curve, though single readings scatter.

Key:
Assay in all cases: Cytotoxic Profiling of Annotated Libraries Using Quantitative High-Throughput Screening (AID 1296008); note: nearly all actives have a fitted effect of over 60% in size
Conditions in all cases: Five cell lines viability, CellTiter-Glo ATP luminescence, 48-72 h; max response: hits give low values
CRL-7250 = normal cell line; tested on: CRL-7250
Procedure, shortened: (§1)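 Compounds were pin-transferred onto cells and incubated 48 or 72 hr at 37 degree Celsius, 95% humidity. CellTiter-Glo was added, plates sat 10 min at room temperature, then ATP-coupled luminescence was imaged as the viability read-out.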

HEK293 = tested on: HEK293
Procedure, shortened: as §1

HaCat = tested on: HaCat
Procedure, shortened: as §1

KB-3-1 = tested on: KB-3-1
Procedure, shortened: as §1

NIH3T3 = tested on: NIH3T3
Procedure, shortened: as §1

Measured: max response
% is set by controls: 0 for no effect and ±100 for the full control effect.

C/C(=C/CO)CC[C@H]1[C@]2(C)C[C@H](O)CC(C)(C)[C@H]2CC[C@]1(C)O
inactive: CRL-7250 -3.5% | HEK293 4.37% | HaCat | KB-3-1 3.57% | NIH3T3 3.86%

CC1(C)COC(=O)[C@@H]1O[C@@H]1O[C@H](CO)[C@@H](O)[C@H](O)[C@H]1O
inactive: CRL-7250 4.71% | HEK293 0.945% | HaCat | KB-3-1 | NIH3T3 0.729%

O=C(OCc1ccccc1O[C@@H]1O[C@H](CO)[C@@H](O)[C@H](O)[C@H]1O)C1(O)C=CCCC1O (stereo not given in full)
inactive: CRL-7250 3.78% | HEK293 2.2% | HaCat -2.8% | KB-3-1 5.3% | NIH3T3

COc1cc(/C=C/C(=O)OCC2OC(OC3(CO)OC(CO)C(O)C3O)C(O)C(O)C2O)ccc1O (stereo not given)
inactive: CRL-7250 0.86% | HEK293 0.768% | HaCat 2.88% | KB-3-1 | NIH3T3

O=C(Cn1c2ccccc2c2nc3n(c(=O)c21)CCS3)N1CCCC1
inactive: CRL-7250 | HEK293 -15.3% | HaCat | KB-3-1 | NIH3T3 1.74%

CC(C)(CC(=O)N1CCCC1)NCC(=O)N1C[C@@H](F)C[C@H]1C#N
inactive: CRL-7250 -2.43% | HEK293 -0.937% | HaCat -28% | KB-3-1 1.01% | NIH3T3

CCCC(=O)Nc1cccc(NC(=O)c2ccccc2Br)c1
inactive: CRL-7250 | HEK293 -4.38% | HaCat | KB-3-1 8.7% | NIH3T3 3.78%

Fc1ccccc1-c1nc2ccn(Cc3ccc(-c4ccc(C(F)(F)F)cc4C(F)(F)F)nn3)cc-2n1
inactive: CRL-7250 1.68% | HEK293 -5.52% | HaCat | KB-3-1 -0.729% | NIH3T3 -4.04%
